The values below come from PubChem BioAssay (Tox21).

In assay [1] the test system is thyroid hormone receptor (rat, GH3 cells). Put plainly: qHTS assay to identify small molecule agonists of the thyroid receptor (TR) signaling pathway (AID 743066; calls by dose curve). In general terms: qHTS replaces the single test concentration by a dilution series.
For assay [2], the target named is Estrogen receptor (Homo sapiens) (UniProt P03372). Description: qHTS assay to identify small molecule antagonists of the estrogen receptor alpha (ER-alpha) signaling pathway (AID 743069; active = well fitted curve in the direction sought with a large enough effect in the signal ratio in the repeat runs, not every such curve was filed as active; inconclusive = weak or mixed curves, or effect the other way; inactive = no such curve, though single readings can be large or run the other way; the % refers to the signal ratio). A digest of the protocol: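 In this cell-based reporter format, GripTite HEK293 cells harbouring ER-alpha-UAS-bla were grown overnight with 2% charcoal-stripped FBS, dosed with DMSO-dissolved compounds, then challenged with 17beta-estradiol. After 18 hr at 37C, beta-lactamase activity was detected by FRET fluorescence.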

Assay [3] can be described thus: qHTS assay to identify small molecule antagonists of the estrogen receptor alpha (ER-alpha) signaling pathway - cell viability counter screen (AID 743074; calls by dose curve; also: nearly all actives have a fitted effect of over 45% in size; also: potency is read from the fitted curve at half-maximal effect).
For assay [4], the target named is Estrogen receptor (Homo sapiens) (UniProt P03372). Description: qHTS assay to identify small molecule agonists of the estrogen receptor alpha (ER-alpha) signaling pathway (AID 743075; calls by dose curve; also: potency is read from the fitted curve at half-maximal effect).
The target is the same in assay [5]. Description: qHTS assay to identify small molecule agonists of the estrogen receptor alpha (ER-alpha) signaling pathway using the BG1 cell line (AID 743079). Also: nearly all actives have a fitted effect of over 20% in size. Also: potency is read from the fitted curve at half-maximal effect.
Assay [6] is described as follows: qHTS assay to identify small molecule antagonists of the estrogen receptor alpha (ER-alpha) signaling pathway using the BG1 cell line (AID 743080; calls by dose curve;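 also: BG1 cells stimulated with 17beta-estradiol alongside compound; series mostly up to about 70 µM; nearly all actives have a fitted effect of over 25% in size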). Put shortly:
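Luminescence from a 4×ERE-luciferase reporter in BG1-Luc-4E2 cells served as read-out. Cells, pre-cultured 5 days in stripped-serum phenol-red-free medium, were exposed to compound with 17beta-estradiol co-stimulation for 21.5 h at 37 C.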

A short description of assay [7]: qHTS assay to identify small molecule antagonists of the estrogen receptor alpha (ER-alpha) signaling pathway using the BG1 cell line - cell viability counter screen (AID 743081).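 Also: compound given together with 17beta-estradiol as the ER stimulus; nearly all actives have a fitted effect of over 45% in size.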 Also: potency is read from the fitted curve at half-maximal effect.
Assay [8] addresses Aromatase (Homo sapiens) (UniProt P11511). Put plainly: qHTS assay to identify aromatase inhibitors (AID 743083). Also: nearly all actives have a fitted effect of over 55% in size. Also: potency is read from the fitted curve at half-maximal effect.
Assay [9] in a line: qHTS assay to identify aromatase inhibitors - cell viability counter screen (AID 743084).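 Also: cells stimulated with testosterone during compound exposure; nearly all actives have a fitted effect of over 55% in size.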 Also: potency is read from the fitted curve at half-maximal effect.
Assay [10] concerns the target Aryl hydrocarbon receptor (Homo sapiens) (UniProt P35869). Description: qHTS assay to identify small molecule that activate the aryl hydrocarbon receptor (AhR) signaling pathway (AID 743085). Also: nearly all actives have a fitted effect of over 15% in size. Also: potency is read from the fitted curve at half-maximal effect. Put shortly: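 Measured in HG2L7.5c1 cells: CellTiter-Fluor signal (30 min incubation, 37C) for viability, then luciferase luminescence (30 min, room temperature). Compound contact time was 24 h at 37C, following a 5 h pre-incubation.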

Values joined by “and” are separate entries in the source; they are usually repeats but may differ in a detail not shown here. Equal entries are not always repeated. Some compounds were tested as several samples or in several runs, with calls that do not always agree. Active and inactive are the calls of the source. Unless noted, calls follow the shape of the dose curve; as a rule, active = well fitted curve in the direction sought with a large enough effect in the repeat runs; inconclusive = weak or mixed curves; inactive = no such curve, though single readings can be large; an effect the other way counts as inactive or inconclusive.

Chain of Aryl hydrocarbon receptor (Homo sapiens) (P35869 whole entry, looked up): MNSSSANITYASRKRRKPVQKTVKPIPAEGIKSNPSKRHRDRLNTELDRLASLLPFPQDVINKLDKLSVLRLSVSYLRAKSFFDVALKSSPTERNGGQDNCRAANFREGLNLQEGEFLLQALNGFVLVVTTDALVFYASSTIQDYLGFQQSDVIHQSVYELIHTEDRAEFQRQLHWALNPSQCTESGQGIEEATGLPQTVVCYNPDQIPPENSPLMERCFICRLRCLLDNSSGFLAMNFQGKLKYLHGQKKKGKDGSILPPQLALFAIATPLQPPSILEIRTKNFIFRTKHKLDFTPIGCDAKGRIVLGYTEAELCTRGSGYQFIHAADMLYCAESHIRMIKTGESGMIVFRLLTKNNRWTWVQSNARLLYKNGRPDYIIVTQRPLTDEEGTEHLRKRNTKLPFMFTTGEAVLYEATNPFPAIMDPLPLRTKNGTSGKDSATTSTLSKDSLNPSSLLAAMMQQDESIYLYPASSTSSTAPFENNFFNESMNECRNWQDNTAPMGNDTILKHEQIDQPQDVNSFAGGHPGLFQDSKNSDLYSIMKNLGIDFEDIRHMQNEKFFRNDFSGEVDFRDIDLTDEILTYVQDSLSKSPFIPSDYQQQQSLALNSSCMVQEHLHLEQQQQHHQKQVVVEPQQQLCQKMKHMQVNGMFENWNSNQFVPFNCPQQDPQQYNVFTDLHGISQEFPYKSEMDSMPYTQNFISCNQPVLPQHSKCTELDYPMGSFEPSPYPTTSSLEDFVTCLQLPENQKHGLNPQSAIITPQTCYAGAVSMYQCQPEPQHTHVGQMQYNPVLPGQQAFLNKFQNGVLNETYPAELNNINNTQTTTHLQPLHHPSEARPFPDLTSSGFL
Chain of Estrogen receptor (Homo sapiens) (P03372 whole entry, looked up): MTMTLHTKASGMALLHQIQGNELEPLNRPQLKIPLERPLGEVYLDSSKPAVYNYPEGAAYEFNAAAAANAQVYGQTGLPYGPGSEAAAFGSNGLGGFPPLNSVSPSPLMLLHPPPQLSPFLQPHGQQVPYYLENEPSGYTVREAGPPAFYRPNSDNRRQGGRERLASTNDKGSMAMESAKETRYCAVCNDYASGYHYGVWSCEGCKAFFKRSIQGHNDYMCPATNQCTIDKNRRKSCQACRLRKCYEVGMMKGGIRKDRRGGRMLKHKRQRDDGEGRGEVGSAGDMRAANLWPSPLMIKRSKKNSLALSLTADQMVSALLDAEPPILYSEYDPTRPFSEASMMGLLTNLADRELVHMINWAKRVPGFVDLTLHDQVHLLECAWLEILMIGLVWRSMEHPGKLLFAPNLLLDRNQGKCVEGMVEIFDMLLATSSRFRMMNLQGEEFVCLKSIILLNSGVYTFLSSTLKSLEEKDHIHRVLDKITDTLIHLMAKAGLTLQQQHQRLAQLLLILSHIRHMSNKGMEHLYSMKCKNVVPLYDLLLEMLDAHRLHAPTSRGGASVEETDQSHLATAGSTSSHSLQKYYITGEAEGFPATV
Chain of Aromatase (Homo sapiens) (P11511 whole entry, looked up): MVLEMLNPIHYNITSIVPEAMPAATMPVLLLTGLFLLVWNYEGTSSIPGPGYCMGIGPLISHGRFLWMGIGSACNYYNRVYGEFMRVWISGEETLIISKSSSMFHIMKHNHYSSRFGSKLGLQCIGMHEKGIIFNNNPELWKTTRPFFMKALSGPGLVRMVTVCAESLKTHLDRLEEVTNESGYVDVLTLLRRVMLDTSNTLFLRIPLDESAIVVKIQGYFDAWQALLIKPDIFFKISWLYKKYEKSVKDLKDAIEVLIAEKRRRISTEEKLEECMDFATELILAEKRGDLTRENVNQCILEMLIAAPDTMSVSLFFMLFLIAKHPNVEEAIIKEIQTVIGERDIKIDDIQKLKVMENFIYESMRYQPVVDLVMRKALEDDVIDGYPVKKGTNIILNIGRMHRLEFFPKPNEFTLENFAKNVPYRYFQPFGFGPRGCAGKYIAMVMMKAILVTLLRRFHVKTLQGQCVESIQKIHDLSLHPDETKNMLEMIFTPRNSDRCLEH

Regarding `CC1=CC2C3CC(C=C3C)C2C1` (stereo not drawn), the Potency result in [1], in [2], in [3], in assay [4], in assay [5] and in assay [6] was “inactive” throughout. Further, the Potency entry in assay [7], in [8], in assay [9] and in assay [10] was “inactive” each time.

For `O=C1OC2(c3cc(Br)c(O)c(Br)c3Oc3c2cc(Br)c(O)c3Br)c2c(Cl)c(Cl)c(Cl)c(Cl)c21`, the Potency entry in assay [1], in [2], in assay [4], in assay [5], in assay [8] and in [10] was “inactive” each time. Also, the Potency was 8.64 µM (active) and 18.6 µM (active) in assay [7]; 4.86 µM (active) and 8.31 µM (active) in assay [9].

In the case of `CCC(C)OC(=O)c1ccc(O)cc1` (stereo not drawn), the Potency entry in assay [1], in assay [2], in assay [3], in assay [7], in [8] and in assay [9] was “inactive” each time. Besides, the Potency entry in assay [10] was “inactive”. Moreover, the Potency is 24.7 µM [inconclusive] (active) and 38.9 µM [inconclusive] (active) in [4]; 6.9 µM (active) and 6.11 µM (active) in [5].

On to `OC1CCCCCCCCCCC1`, for which the Potency entry in assay [1], in assay [2], in [3], in [4], in [5] and in [6] was “inactive” each time. Besides, the Potency entry in [7], in assay [8], in assay [9] and in assay [10] was “inactive” each time.

For `CCC(C)CO` (stereo not drawn), the Potency entry in assay [1], in [2], in [3], in assay [4], in assay [5] and in assay [6] was “inactive” throughout. Also, the Potency entry in assay [7], in [8], in assay [9] and in [10] was “inactive” throughout.

For the compound `c1ccc2c(c1)c1cccc3ccc4cccc2c4c31`, the Potency result in assay [1], in [2], in assay [4], in assay [5], in assay [6] and in [7] was “inactive” in each case. Further, the Potency entry in assay [8], in assay [9] and in assay [10] was “inactive” throughout. In [3], the Potency is 3.07 µM (active) and inactive.

With `c1ccc2c(c1)Oc1ccccc1S2`, the Potency entry in [1], in assay [3], in assay [4], in assay [7], in [8] and in [9] was “inactive” each time. For the same compound, the Potency result in assay [5] was “inactive and 61.1 µM (active)”.

In the case of `CCCCOCCOCCOCCO`, the Potency result in assay [1], in assay [3], in assay [4], in assay [5], in assay [6] and in assay [7] was “inactive” in each case. The Potency entry in assay [8], in assay [9] and in [10] was “inactive” throughout.

With `O=S(=O)(O)c1ccc(O)cc1`, the Potency result in [1], in [3], in [4], in [5], in [7] and in assay [8] was “inactive” throughout. Moreover, the Potency result in assay [9] and in assay [10] was “inactive” in each case.

For `CCCCOCCOCCO`, the Potency result in [1], in assay [2], in [3], in assay [4], in [5] and in assay [7] was “inactive” each time. For the same compound, the Potency result in [9] and in assay [10] was “inactive” throughout. For the same compound, the Potency entry in assay [8] was “inactive and 61.1 µM (active)”.

In the case of `C[C@]12CCC(=O)C=C1CC[C@@H]1[C@@H]2C(=O)C[C@@]2(C)[C@H]1CC[C@]2(O)C(=O)CO`, the Potency result in assay [1], in [2], in assay [3], in assay [4], in assay [5] and in [7] was “inactive” each time. In addition, the Potency result in assay [8], in assay [9] and in [10] was “inactive” each time.

Regarding `COC(C)COC(C)COC(C)CO` (stereo not drawn), the Potency entry in assay [1], in assay [3], in assay [4], in assay [5], in assay [6] and in assay [7] was “inactive” each time. Further, the Potency result in assay [8], in assay [9] and in assay [10] was “inactive” each time.

With `Cc1ccc2c(n1)Oc1ccc(C(C)C(=O)OCC(=O)N(C)C)cc1C2` (stereo not drawn), the Potency result in [1], in assay [2], in assay [3], in [4], in assay [5] and in [7] was “inactive” each time. In addition, the Potency result in assay [8] and in [9] was “inactive” throughout. The Potency in assay [10] was 11.9 µM (active).

As to `CCCCCCCCCCCO`, the Potency result in [1], in assay [2], in [3], in assay [4], in [5] and in [6] was “inactive” each time. The Potency entry in assay [7] and in assay [10] was “inactive” each time. Also, the Potency result in assay [8] was “inactive and 27.3 µM (active)”; in assay [9] it was “inactive and 27.3 µM (active)”.

As to `c1ccc2sc(SSN3CCOCC3)nc2c1`, the Potency result in [1], in [2], in [3], in [4], in [5] and in assay [7] was “inactive” in each case. The Potency in [8] was 5.44 µM (active); in assay [9], 6.84 µM (active); in assay [10], 30.6 µM (active).

With `Cc1cccc(C(=O)O)c1`, the Potency entry in [1], in assay [2], in assay [3], in [4], in assay [5] and in [6] was “inactive” in each case. Further, the Potency entry in [7], in assay [8], in assay [9] and in assay [10] was “inactive” throughout.

For the compound `CCC(C)(O)CCCC(C)C` (stereo not drawn), the Potency entry in assay [1], in [3], in assay [4], in assay [5], in assay [7] and in [8] was “inactive” throughout. Further, the Potency result in [9] and in assay [10] was “inactive” in each case.

Consider `CC(=O)O[C@]1(C(C)=O)CC[C@H]2[C@@H]3C=C(Cl)C4=CC(=O)[C@@H]5C[C@@H]5[C@]4(C)[C@H]3CC[C@@]21C`, for which the Potency entry in assay [1], in [3], in assay [7], in assay [9] and in [10] was “inactive” each time. Moreover, the Potency entry in assay [8] is “inactive and 54.4 µM (active)”.

Take `c1cc(N(CC2CO2)CC2CO2)ccc1OCC1CO1` (stereo not drawn): the Potency result in assay [1], in assay [3], in assay [4], in [5], in [7] and in assay [10] was “inactive” throughout. Moreover, the Potency is 24.4 µM (active) and 54.5 µM (active) in assay [8]; 27.3 µM (active) in assay [9].

Consider `O=[N+]([O-])c1ccc2c(c1)Cc1ccccc1-2`, for which the Potency result in [1], in assay [3], in assay [4], in [7], in assay [8] and in assay [9] was “inactive” throughout. Moreover, the Potency in assay [5] is 13.7 µM (active); in [10], “inactive and 61.1 µM (active)”.

With `CC(=O)Oc1ccccc1C(=O)Nc1ncc([N+](=O)[O-])s1`, the Potency entry in assay [1] and in assay [4] was “inactive” each time. The Potency is 7.56 µM (active) in assay [3]; 0.668 µM (active) in assay [5]; “inactive and 19.7 µM (active)” in assay [8]; 22.1 µM (active) in assay [9]; 10.6 µM (active) and inactive in assay [10].
